In the supplement of paper PMC10646978 one finds NF-kB reporter, IRF reporter and viability score data, which are given here for 7 molecules.

Common to all, as to conditions: modulator concentration 10 µM
The test system of assay [1] is RAW-Dual (murine macrophage reporter line). In words: NF-kB reporter (SEAP) activity fold change vs agonist alone; higher = enhanced NF-kB activity. The essentials:
(§1)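 Overnight stimulation with a PRR agonist followed pre-incubation for 1 hour at 37 °C with compound at 10 μM final. This was done in RAW-Dual murine macrophage reporter cells seeded at 50 000 per well in 384-well plates. NF-κB (SEAP, QUANTI-Blue absorbance at 620 nm) and IRF (Lucia luciferase, QUANTI-Luc luminescence) were read from the supernatant. Each reporter's fold change relative to the mean agonist-only control on the same plate was averaged over replicate plates.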

Assay [2] shares this test system. The experiment in a line: IRF reporter (Lucia luciferase) activity fold change vs agonist alone; higher = enhanced IRF activity. The essentials:
as §1

The test system is the same in assay [3]. In words: viability score (confluency relative to resting cells, overnight) (fraction); higher = more viable, active = viable (0.7 or more). In outline:
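In 384-well plates, RAW-Dual macrophages received compound at a final 10 μM overnight. Two confluency masks were then made with IncuCyte software from IncuCyte images of all imaged wells. The viability score is defined as confluency relative to resting cells. Passing the cutoff required both masks to lie above 70% of resting cells.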

The mark [4] stands for this setting: agonist: CpG ODN 1826 0.5 ug/mL.

± gives the standard deviation.

As to `COc1ccc(OC)c(C=C2C(=O)NC(=O)NC2=O)c1`, the values for the NF-kB reporter in assay [1] (setting [4]), in assay [1] (agonist: LPS 0.1 ug/mL) and in assay [1] (agonist: MPLA […]) were 1.15 ± 0.12, 0.845 ± 0.061 and 1.12 ± 0.061, respectively. The IRF reporter was 0.99 ± 0.17 in assay [2] (agonist: 3'3'-cGAMP 10 ug/mL), 0.995 ± 0.05 in assay [2] (agonist: LPS 0.1 ug/mL) and 1.01 ± 0.16 in assay [2] (agonist: MPLA […]). In addition, the viability score in assay [3] is 0.995 (active).

Turning to `O=C1NC(=O)N(c2ccccc2F)C(=O)C1=Cc1cc(Cl)ccc1OCc1ccc([N+](=O)[O-])cc1`, the NF-kB reporter in assay [1] (setting [4]) is 0.892 ± 0.071; in assay [1] (agonist: LPS 0.1 ug/mL), 1.05 ± 0.078; in assay [1] (agonist: MPLA […]), 0.744 ± 0.045. Besides, the IRF reporter turned out to be 0.741 ± 0.018 in assay [2] (agonist: 3'3'-cGAMP 10 ug/mL), 0.972 ± 0.087 in assay [2] (agonist: LPS 0.1 ug/mL) and 0.855 ± 0.16 in assay [2] (agonist: MPLA […]). Also, the viability score in assay [3] is 1.01 (active).

`O=C1NC(=O)C(=CNc2cccc(O)c2)C(=O)N1`: the NF-kB reporter in assay [1] (setting [4]) was 0.859 ± 0.075; in assay [1] (agonist: LPS 0.1 ug/mL), 0.914 ± 0.053; in assay [1] (agonist: MPLA […]), 1.09 ± 0.13. For the same molecule, the IRF reporter came to 0.977 ± 0.062 in assay [2] (agonist: 3'3'-cGAMP 10 ug/mL), 1.43 ± 0.1 in assay [2] (agonist: LPS 0.1 ug/mL) and 1.6 ± 0.17 in assay [2] (agonist: MPLA […]). In addition, the viability score in assay [3] was 1.01 (active).

With `CN(C)CCC(=O)c1ccccc1`, the NF-kB reporter in assay [1] (setting [4]) turned out to be 0.736 ± 0.06; in assay [1] (agonist: LPS 0.1 ug/mL), 0.28 ± 0.032; in assay [1] (agonist: MPLA […]), 0.33 ± 0.018. The IRF reporter in assay [2] (agonist: 3'3'-cGAMP 10 ug/mL) came out at 0.155 ± 0.054; in assay [2] (agonist: LPS 0.1 ug/mL), 0.134 ± 0.0059; in assay [2] (agonist: MPLA […]) it was 0.09 ± 0.0096. Also, in assay [3], the viability score is 0.463 (inactive).

Consider `O=C1NC(=O)C(C(CC(=O)c2ccccc2)c2ccccc2)C(=O)N1` (centres undefined), for which the results for the NF-kB reporter in assay [1] (setting [4]), in assay [1] (agonist: LPS 0.1 ug/mL) and in assay [1] (agonist: MPLA […]) were 1.04 ± 0.093, 0.984 ± 0.076 and 0.93 ± 0.035, respectively. Besides, the IRF reporter in assay [2] (agonist: 3'3'-cGAMP 10 ug/mL) was 0.942 ± 0.12; in assay [2] (agonist: LPS 0.1 ug/mL) it was 1.02 ± 0.045; in assay [2] (agonist: MPLA […]) it was 0.931 ± 0.14. Also, in assay [3], the viability score is 1 (active).

As for `CC[C@@H](C(N)=O)N1CCCC1=O`, the NF-kB reporter in assay [1] (setting [4]) amounted to 1.04 ± 0.1; in assay [1] (agonist: LPS 0.1 ug/mL) it was 1.05 ± 0.059; in assay [1] (agonist: MPLA […]) it was 0.993 ± 0.056. In addition, the IRF reporter was determined as 1.06 ± 0.17 in assay [2] (agonist: 3'3'-cGAMP 10 ug/mL), 0.88 ± 0.075 in assay [2] (agonist: LPS 0.1 ug/mL) and 0.863 ± 0.15 in assay [2] (agonist: MPLA […]). In assay [3], the viability score was 1 (active).

With `CCOC(=O)c1ccccc1-c1ccc(C=C2C(=O)NC(=O)N(c3ccc(C)cc3)C2=O)o1`, the NF-kB reporter in assay [1] (setting [4]) was 0.912 ± 0.071; in assay [1] (agonist: LPS 0.1 ug/mL), 0.931 ± 0.058; in assay [1] (agonist: MPLA […]), 0.971 ± 0.087. Besides, the IRF reporter in assay [2] (agonist: 3'3'-cGAMP 10 ug/mL) is 0.999 ± 0.061; in assay [2] (agonist: LPS 0.1 ug/mL) it was 1.4 ± 0.081; in assay [2] (agonist: MPLA […]), 1.7 ± 0.14. Besides, the viability score in assay [3] was 0.951 (active).
